Data on 31 compounds can be found in PubChem BioAssay AID504863 (Sanford-Burnham Center for Chemical Genomics, 2011).

Structures are written as SMILES. The list shows a part of the results. Unmarked numbers belong to inactive results. The source made the active and inactive calls.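 How the source made its calls: active means inhibition averaging 50% or more, tested at 20 µM; inactive means the rest.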

This assay relates to diaphorase (Clostridium kluyveri). The assay is described as follows: diaphorase inhibitors and chemical oxidizers, confirmation, counter-screen for P. falciparum G6PD inhibitor project, biochemical, fluorescence intensity, 30 µM NADPH (AID 504863).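 Further: 0% = DMSO with enzyme and 100% = DMSO wells lacking diaphorase.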 The settings on record: Diaphorase/resazurin coupled assay, resorufin fluorescence, at 20 µM, active compounds read high. (In general: A counterscreen serves to expose hits that act by an unwanted route or on another target.)
For orientation: inhibition means the change of the read-out against control, counted positive when it falls. In the case of `COc1ccc(CC(=O)NCC(=O)N/N=C/c2cc(Br)ccc2OC)cc1`, the inhibition is 70.8% (active).

With `CCOC(=O)C1=C(c2ccc(OC)cc2)C(=O)c2ccccc2C1=O`, the inhibition is 85.7% (active).

`COc1cccc(C(=O)Nc2nnc(S(=O)(=O)N(C)c3ccccc3)s2)c1`: the inhibition was 56.8% (active).

On to `CCSc1nnc(NC(=O)c2ccc(C)cc2)s1`, for which the inhibition is 56.5% (active).

As to `COc1c(O)ccc2c1CN1CCc3cc4c(cc3C1C2)OCO4` (stereo unspecified), the inhibition was 8.58%.

With `Cn1c(-c2sccc2OCc2cccc(C(F)(F)F)c2)n[nH]c1=S`, the inhibition is 10.1%.

For the compound `O=C(Nc1nnc(S(=O)(=O)N2CCCCCC2)s1)c1cccc(Br)c1`, the inhibition was 41.6%.

Regarding `O=C(NC1=CC(=O)c2ccccc2C1=O)c1ccccc1`, the inhibition is 60.6% (active).

`c1ccc(-c2cn3c(n2)CCc2ccc4cccnc4c2-3)cc1`: the inhibition is 45%.

`COc1ccc(OCc2nnc3n2N=C(c2ccccc2)C(CC(=O)O)S3)cc1` (stereo unspecified): the inhibition was 1.64%.

As to `COc1ccc2c(c1)c(=Cc1ccc(N(C)C)cc1)c1cc(-c3ccccc3)[n+](C)n12`, the inhibition was 15.6%.

For the compound `COc1cccc(C(=O)Nc2nnc(S(=O)(=O)N3CCOCC3)s2)c1`, the inhibition is 54.9% (active).

For `Cc1ccc(NC(=O)Cn2sc3ccccc3c2=O)cc1`, the inhibition is 11.3%.

Take `COc1cccc(C(=O)Nc2nnc(S(=O)(=O)N3CCCCC3)s2)c1`: the inhibition was 57% (active).

As to `Cc1cccc(C(=O)Nc2nnc(S(=O)(=O)N3CCCCCC3)s2)c1`, the inhibition was 36.1%.

For `CC(C)(C)NC(=O)COc1ccc(CNc2ccc3[nH]c(=O)[nH]c3c2)cc1`, the inhibition is 12.2%.

As for `O=c1[nH]c2ccccc2n2c(-c3ccccc3)nnc12`, the inhibition is 15.9%.

On to `O=C(Nc1nnc(S(=O)(=O)N2CCOCC2)s1)c1cccc(Br)c1`, for which the inhibition is 48.1%.

In the case of `O=C(CN1CCN(c2ccc(O)cc2)CC1)Nc1cc(S(=O)(=O)N2CCOCC2)ccc1Cl`, the inhibition was 7.17%.

For `O=[N+]([O-])c1c(NCCO)cc(Sc2nc3ccccc3s2)c2nonc12`, the inhibition is 0.96%.

With `CCOc1ccccc1/C=N/NC(=O)CNC(=O)COc1ccccc1`, the inhibition was 88.1% (active).

Regarding `C=CCc1ccccc1OCC(=O)N/N=C/c1ccccc1OCC`, the inhibition was 43.5%.

For `O=C1C=CC(=O)N1c1ccc(N2CCCCC2)cc1`, the inhibition is -16.6%.

Regarding `OCCN1CCN(C(=S)c2ccc(-c3ccccc3)cc2)CC1`, the inhibition was 2.65%.

In the case of `CCN1CCCC1CNC(=O)c1ccc2c(c1)NC(=O)/C(=C\c1ccccc1F)S2` (stereo unspecified), the inhibition is -9.58%.

Regarding `CCN(CC)c1ccc2oc(=O)c(C)nc2c1`, the inhibition is 62.5% (active).

`Cc1ccnc(-n2sc3ccccc3c2=O)n1`: the inhibition is -26.9%.

For `O=C1/C(=C\c2ccc([N+](=O)[O-])cc2)CS(=O)(=O)C/C1=C/c1ccc([N+](=O)[O-])cc1`, the inhibition was -12.8%.

As for `O=C(Nc1nc(-c2ccncc2)cs1)C1COc2ccccc2O1` (stereo unspecified), the inhibition was -24.7%.

Regarding `COc1ccc(CCn2c(NN=C3CCCC3)nc3c2c(=O)[nH]c(=O)n3C)cc1`, the inhibition was -4.07%.

On to `Cc1ccc(/C=C/C(=O)Nc2ccc([N+](=O)[O-])c(NC(=O)/C=C/c3ccc(C)o3)c2)o1`, for which the inhibition was -7.03%.
